The record followed here is ChEMBL document CHEMBL3988442, “University of Dundee, Small-Polar-MMV Screening Library” (2021).

The campaign covered roughly 38,000 compounds. About 1,200 (3.2%) showed an effect of 50% or more. The median lay at about -58%. Shown is part of a subset that was picked to be rich in strong results.

The subject of the experiment is Plasmodium falciparum. The experiment in a line: Calibr Malaria Delayed Death Assay SOP. Details: scale not given: in the data most compounds retested in dose-response had high values. The format is functional, organism-based. As to conditions: concentration 4.99e-06 (unit not given; other assays of the set use mol/L).
Take `CC(=O)N1CCC2(CC1)C(=O)N(c1cccnc1)c1ccc(F)cc12`: the “Percent Effect” value is listed as -45.42%.
`Cc1nc(N2CCN(C(=O)NCc3cscn3)CC2)sc1C`: the “Percent Effect” value is -173%.
With `CC(C)(C)c1n[nH]c(C2CN(C(=O)Cn3ccccc3=O)CCO2)n1` (stereo not drawn), the “Percent Effect” value is recorded as -54.87%.
As to `O=C(O)C(F)(F)F.O=C(O)C(F)(F)F.O=C(O)c1c(-c2cncnc2)ncc2c1CCN(Cc1ccco1)C2`, the “Percent Effect” value is reported as -132.8%.
For `CC(C)c1nnc(CN2CC(n3cccn3)Cc3ccccc32)o1` (stereo not drawn), the “Percent Effect” value is reported as -227.8%.
As for `Fc1ccc(CN2CCC3(CC2)CCN(c2ncccn2)CC3)cc1.O=C(O)C(F)(F)F.O=C(O)C(F)(F)F`, the figure is 52.71%; as for `CC(C#N)CSc1ccccc1NCC(=O)Nc1ccccc1` (stereo not drawn), -74.13%.
As for `COCC(=O)N1CCC2(COCc3c(C)nc(N(C)C)nc32)C1` (stereo not drawn), the “Percent Effect” value was -113.3%.
As for `Cc1ncsc1-c1nnc(C2CCN(Cc3ccc(Cl)cc3)CC2)o1`, the figure is -44.81%; as for `Cc1cc(NC(=O)C(C#N)Cc2cnn(C)c2C)no1` (stereo not drawn), -0.6706%.
As for `COc1c(CNC2CCc3cc(Cl)ccc32)c(C)nn1C` (stereo not drawn), the figure is 17.62%.
`Cc1nc(O)cc(C2CCCN(Cc3c(Cl)cncc3Cl)C2)n1` (stereo not drawn): the “Percent Effect” value is listed as -29.03%.
Turning to `Cc1cc(C)c(CNCC(O)c2ccc(F)c(F)c2)c(C)c1.Cl` (stereo not drawn), the “Percent Effect” value is recorded as 92.75%.
Then `CN(c1ncccc1CNCc1ncc[nH]1)C1CCCCC1`, with 37.42%.
Take `CN1CCn2c(-c3cnn(C)c3)cnc2C12CCN(CC1CC1)CC2.O=C(O)C(F)(F)F.O=C(O)C(F)(F)F.O=C(O)C(F)(F)F`: the “Percent Effect” value is -83.71%.
As for `CC(C)n1nc(CN2CCCC2)c2c1CN(CC1CC1)CC2.O=C(O)C(F)(F)F.O=C(O)C(F)(F)F`, the “Percent Effect” value stood at 54%.
With `Cc1cc(OC(F)F)c(C(=O)N2CCC(N(C)C)CC2)s1`, the “Percent Effect” value is given as -15.44%.
As for `CCn1cnc2c(cnn2-c2cccc(C)c2C)c1=O`, the figure is -109.7%.
For `Cc1cc(NC(=O)CN(c2ccccc2)C(C)C)on1`, the “Percent Effect” value is recorded as -10.54%.
Regarding `CC(CC(=O)c1ccco1)NC(=O)c1ccon1` (stereo not drawn), the “Percent Effect” value is recorded as -111.2%.
With `Cn1ccnc1CN1CCC(F)(F)C2(CCN(c3cccnc3)C2)C1.O=C(O)C(F)(F)F.O=C(O)C(F)(F)F` (stereo not drawn), the “Percent Effect” value is 58.45%.
`Cc1cc(C(=O)N2CCc3nc(N4CCOCC4)nc(C)c3C2)c(C)o1.O=CO`: the “Percent Effect” value is recorded as -46.43%.
Then `CCCNC(=O)CCNC(=O)c1sc2ccc(F)cc2c1C`, with -59.54%; and `CCN1CCn2cc(CNC(=O)c3cnn(C)c3)nc2C1.O=C(O)C(F)(F)F.O=C(O)C(F)(F)F`, with -97.9%.
As to `CC1(NC(=O)Cc2csc(-c3cccc(Cl)c3)n2)CCS(=O)(=O)C1` (stereo not drawn), the “Percent Effect” value is -114.6%.
As for `Cn1cccc1C(=O)N1C[C@@H](OCc2ccncc2)[C@@H]2OCCC[C@@H]21.O=C(O)C(F)(F)F`, the “Percent Effect” value was found to be -99.03%.
For `FC(F)(F)c1ccc2nc([C@H]3CCN(C4CCC4)C3)[nH]c2c1`, the “Percent Effect” value is listed as 5.22%.
Then `COc1ncccc1CN1CC[C@H]2[C@H]1CCN2CCN(C)C.O=C(O)C(F)(F)F.O=C(O)C(F)(F)F.O=C(O)C(F)(F)F.O=C(O)C(F)(F)F`, with 52.47%; and `Cc1cnn(CC2CCCN2Cc2nc3ccccc3nc2C)c1` (stereo not drawn), with -94.42%.
As to `COc1cccc(CNCCc2cccc(C(N)=O)c2)c1`, the “Percent Effect” value is recorded as -12.09%.
For `COCc1nn(C(C)C)c2c1CCN(Cc1ccc(C)o1)C2.O=C(O)C(F)(F)F`, the “Percent Effect” value was -30.71%.
Regarding `COc1ccc(C(NCc2cccc(O)c2)C2CC2)cc1` (stereo not drawn), the “Percent Effect” value amounted to 83.32%.
Take `CN(Cc1ccco1)[C@@H]1CN(Cc2ccncc2)C[C@@H]2CCCO[C@@H]21.O=C(O)C(F)(F)F.O=C(O)C(F)(F)F.O=C(O)C(F)(F)F`: the “Percent Effect” value is 7.341%.
On to `CCCS(=O)(=O)N1CCOC2(CCCN(c3ccccn3)C2)C1.O=C(O)C(F)(F)F` (stereo not drawn), for which the “Percent Effect” value is reported as -72.32%.
As for `O=C(O)C(F)(F)F.O=C(O)C(F)(F)F.c1ccc(COC[C@@H]2CCC[C@]23CN(Cc2nccs2)CCO3)nc1`, the figure is -24.57%.
For the compound `COc1ccc(C2(NC(=O)c3ccc(=O)n(C)n3)CCCC2)cc1`, the “Percent Effect” value was -78.19%.
As for `CC(C)C1SCC(=O)Nc2c1cnn2-c1ccc(Cl)cc1F` (stereo not drawn), the “Percent Effect” value is given as -28.94%.
With `CO[C@@H]1CCN(Cc2cccs2)[C@@H]2CN(Cc3ccncc3)C[C@@H]21.O=C(O)C(F)(F)F.O=C(O)C(F)(F)F.O=C(O)C(F)(F)F`, the “Percent Effect” value is reported as 52.08%.
On to `CCc1nc(CCNC(=O)Nc2cccc(C(=O)NC)c2C)cs1`, for which the “Percent Effect” value is listed as -100.3%.
Then `Cn1ccnc1CCNC(=O)C1CCCN(Cc2cccc(F)c2)C1` (stereo not drawn), with 58.15%; and `O=C(Nc1cccnc1)NC1CCN(c2ccccc2OC(F)F)C1` (stereo not drawn), with 16.84%.
As to `COc1ccc2c(C)c(C(=O)NCCCc3csc(N)n3)oc2c1`, the “Percent Effect” value was -56.16%.
Turning to `O=C(COCCOc1ccccc1)NC1CCN(c2ncccn2)CC1`, the “Percent Effect” value is -10.36%.
As for `O=C(c1ccco1)N1CC(S(=O)(=O)c2ccc(Cl)cc2)C1`, the figure is -88.3%.
For `Cc1ccsc1CN(C)Cn1nccc1-c1cccnc1`, the “Percent Effect” value was -75.2%.
In the case of `COc1cc(CCC(=O)NCC2CC2)ccc1OCC(F)(F)F`, the “Percent Effect” value is recorded as -33.72%.
Turning to `Cc1ccc(N2N=C(C(=O)O)S(=O)(=O)c3cccnc32)cc1`, the “Percent Effect” value is reported as -91.48%.
Take `CCS(=O)(=O)N1CCC(Oc2ccc(C#N)cc2)CC1`: the “Percent Effect” value is -74.03%.
For the compound `Cn1ccnc1CN(Cc1cccnc1)CC1CCCO1` (stereo not drawn), the “Percent Effect” value was -29.26%.
Then `Cc1cc(CN2CCN(Cc3ccc(C#N)cc3F)CC2)no1`, with -21.87%; and `CC(=O)Nc1ccc(CN(C)Cc2snnc2C)cc1`, with -153.1%.
On to `Cn1cccc1C(=O)NCc1cn2c(n1)CN(CC1CCOCC1)CC2.O=C(O)C(F)(F)F`, for which the “Percent Effect” value was -71.57%.
As for `O=C(CC1NC(N2CCc3ccccc32)=NC1=O)Nc1ccccc1` (stereo not drawn), the “Percent Effect” value is -56.07%.
As for `CCc1ocnc1C(=O)N1CCOC(c2nc(C(C)C)n[nH]2)C1` (stereo not drawn), the “Percent Effect” value is recorded as -32.06%.
As for `Cc1ccc(Cn2c(=O)[nH]c3csnc3c2=O)cc1`, the figure is -6.005%; as for `CN(C)c1ncccc1CNCc1ccc(N2CCOCC2)cc1`, -64.22%.
As for `COc1ccc(C(C(=O)O)N(C)CCN2CCCC2)c(C)c1` (stereo not drawn), the figure is -56.58%; as for `Cn1ccc2c(ccn2CC(=O)Nc2ccc(Br)cc2)c1=O`, -82.23%.
